Measured values as given in the supplement of paper PMC7411054.

Legend:
Experiment in all cases: phenotypically active (imaging signature differs from DMSO and reproducible) at any of 0.3-9 uM (binary (1 = active, 0 = inactive)); higher = active
Conditions in all cases: treatment time: 24 h
A549-ACTB-RAB5A = system: A549-ACTB-RAB5A
Summary of the method: (§1)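 After 24 h at 0.3, 1, 3 or 9 µM, with four wells per treatment, fifteen gene-edited A549, HepG2 and WPMY1 reporter lines carrying BFP, GFP and RFP/FusionRed were imaged live. Each well's live-cell features were expressed relative to solvent control wells. Deviation required ≥3 of 4 wells past the 95th percentile of control Euclidean distances, and reproducibility a median replicate Pearson correlation over the 95th percentile of non-replicates. Phenotypic activity rested on both.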

A549-CANX-COX4 = system: A549-CANX-COX4
Summary of the method: as §1

A549-GM130-SQSTM1 = system: A549-GM130-SQSTM1
Summary of the method: as §1

A549-TP53BP1-CLTA = system: A549-TP53BP1-CLTA
Summary of the method: as §1

A549-TUBA1B-RELA = system: A549-TUBA1B-RELA
Summary of the method: as §1

HepG2-ACTB-RAB5A = system: HepG2-ACTB-RAB5A
Summary of the method: as §1

HepG2-CANX-COX4 = system: HepG2-CANX-COX4
Summary of the method: as §1

HepG2-GM130-SQSTM1 = system: HepG2-GM130-SQSTM1
Summary of the method: as §1

HepG2-TP53BP1-CLTA = system: HepG2-TP53BP1-CLTA
Summary of the method: as §1

HepG2-TUBA1B-RELA = system: HepG2-TUBA1B-RELA
Summary of the method: as §1

WPMY1-ACTB-RAB5A = system: WPMY1-ACTB-RAB5A
Summary of the method: as §1

WPMY1-CANX-COX4 = system: WPMY1-CANX-COX4
Summary of the method: as §1

WPMY1-GM130-SQSTM1 = system: WPMY1-GM130-SQSTM1
Summary of the method: as §1

WPMY1-TP53BP1-CLTA = system: WPMY1-TP53BP1-CLTA
Summary of the method: as §1

WPMY1-TUBA1B-RELA = system: WPMY1-TUBA1B-RELA
Summary of the method: as §1

Measured: phenotypically active

CN(C)/N=N/c1[nH]cnc1C(N)=O [dacarbazine]
inactive: A549-ACTB-RAB5A 0 | A549-CANX-COX4 0 | A549-GM130-SQSTM1 0 | A549-TP53BP1-CLTA 0 | A549-TUBA1B-RELA 0 | HepG2-ACTB-RAB5A 0 | HepG2-CANX-COX4 0 | HepG2-GM130-SQSTM1 0 | HepG2-TP53BP1-CLTA 0 | HepG2-TUBA1B-RELA 0 | WPMY1-ACTB-RAB5A 0 | WPMY1-CANX-COX4 0 | WPMY1-GM130-SQSTM1 0 | WPMY1-TP53BP1-CLTA 0 | WPMY1-TUBA1B-RELA 0

C#C[C@]1(O)CC[C@H]2[C@@H]3CCc4cc(OC)ccc4[C@H]3CC[C@@]21C [mestranol]
inactive: A549-ACTB-RAB5A 0 | A549-CANX-COX4 0 | A549-GM130-SQSTM1 0 | A549-TP53BP1-CLTA 0 | A549-TUBA1B-RELA 0 | HepG2-ACTB-RAB5A 0 | HepG2-CANX-COX4 0 | HepG2-GM130-SQSTM1 0 | HepG2-TP53BP1-CLTA 0 | HepG2-TUBA1B-RELA 0 | WPMY1-ACTB-RAB5A 0 | WPMY1-CANX-COX4 0 | WPMY1-GM130-SQSTM1 0 | WPMY1-TP53BP1-CLTA 0 | WPMY1-TUBA1B-RELA 0

CCC[C@H](N[C@@H](C)C(=O)N1[C@H](C(=O)O)C[C@@H]2CCCC[C@@H]21)C(=O)OCC [perindopril]
inactive: A549-ACTB-RAB5A 0 | A549-CANX-COX4 0 | A549-GM130-SQSTM1 0 | A549-TP53BP1-CLTA 0 | A549-TUBA1B-RELA 0 | HepG2-ACTB-RAB5A 0 | HepG2-CANX-COX4 0 | HepG2-GM130-SQSTM1 0 | HepG2-TP53BP1-CLTA 0 | HepG2-TUBA1B-RELA 0 | WPMY1-ACTB-RAB5A 0 | WPMY1-CANX-COX4 0 | WPMY1-GM130-SQSTM1 0 | WPMY1-TP53BP1-CLTA 0 | WPMY1-TUBA1B-RELA 0

CC[N+](C)(CC)CCOC(=O)C1c2ccccc2Oc2ccccc21 [methantheline]
inactive: A549-ACTB-RAB5A 0 | A549-CANX-COX4 0 | A549-GM130-SQSTM1 0 | A549-TP53BP1-CLTA 0 | A549-TUBA1B-RELA 0 | HepG2-ACTB-RAB5A 0 | HepG2-CANX-COX4 0 | HepG2-GM130-SQSTM1 0 | HepG2-TP53BP1-CLTA 0 | HepG2-TUBA1B-RELA 0 | WPMY1-ACTB-RAB5A 0 | WPMY1-CANX-COX4 0 | WPMY1-GM130-SQSTM1 0 | WPMY1-TP53BP1-CLTA 0 | WPMY1-TUBA1B-RELA 0

CCC(CC)(NC(=O)C(C)C)C(=O)N[C@@H](CCCNC(=N)N)C(=O)NC1(C(=O)NC(c2ccc(F)cc2)c2ccc(F)cc2)CCCC1
inactive: A549-ACTB-RAB5A 0 | A549-CANX-COX4 0 | A549-GM130-SQSTM1 0 | A549-TP53BP1-CLTA 0 | A549-TUBA1B-RELA 0 | HepG2-ACTB-RAB5A 0 | HepG2-CANX-COX4 0 | HepG2-GM130-SQSTM1 0 | HepG2-TP53BP1-CLTA 0 | HepG2-TUBA1B-RELA 0 | WPMY1-ACTB-RAB5A 0 | WPMY1-CANX-COX4 0 | WPMY1-GM130-SQSTM1 0 | WPMY1-TP53BP1-CLTA 0 | WPMY1-TUBA1B-RELA 0

COc1cc2c(NC3CCN(C)CC3)nc(N3CCCN(C)CC3)nc2cc1OCCCN(C)C
inactive: A549-ACTB-RAB5A 0 | A549-CANX-COX4 0 | A549-GM130-SQSTM1 0 | A549-TP53BP1-CLTA 0 | A549-TUBA1B-RELA 0 | HepG2-ACTB-RAB5A 0 | HepG2-CANX-COX4 0 | HepG2-GM130-SQSTM1 0 | HepG2-TP53BP1-CLTA 0 | HepG2-TUBA1B-RELA 0 | WPMY1-ACTB-RAB5A 0 | WPMY1-CANX-COX4 0 | WPMY1-GM130-SQSTM1 0 | WPMY1-TP53BP1-CLTA 0 | WPMY1-TUBA1B-RELA 0

C(=C/c1ccccc1)/CN1CCN(C(c2ccccc2)c2ccccc2)CC1 [cinnarazine]
inactive: A549-ACTB-RAB5A 0 | A549-CANX-COX4 0 | A549-GM130-SQSTM1 0 | A549-TP53BP1-CLTA 0 | A549-TUBA1B-RELA 0 | HepG2-ACTB-RAB5A 0 | HepG2-CANX-COX4 0 | HepG2-GM130-SQSTM1 0 | HepG2-TP53BP1-CLTA 0 | HepG2-TUBA1B-RELA 0 | WPMY1-ACTB-RAB5A 0 | WPMY1-CANX-COX4 0 | WPMY1-GM130-SQSTM1 0 | WPMY1-TP53BP1-CLTA 0 | WPMY1-TUBA1B-RELA 0

CCCCN1CCCCC1C(=O)Nc1c(C)cccc1C (stereo not given) [bupivacaine]
inactive: A549-ACTB-RAB5A 0 | A549-CANX-COX4 0 | A549-GM130-SQSTM1 0 | A549-TP53BP1-CLTA 0 | A549-TUBA1B-RELA 0 | HepG2-ACTB-RAB5A 0 | HepG2-CANX-COX4 0 | HepG2-GM130-SQSTM1 0 | HepG2-TP53BP1-CLTA 0 | HepG2-TUBA1B-RELA 0 | WPMY1-ACTB-RAB5A 0 | WPMY1-CANX-COX4 0 | WPMY1-GM130-SQSTM1 0 | WPMY1-TP53BP1-CLTA 0 | WPMY1-TUBA1B-RELA 0

Cc1cc(C(=O)NNCc2ccccc2)no1 [isocarboxazid]
inactive: A549-ACTB-RAB5A 0 | A549-CANX-COX4 0 | A549-GM130-SQSTM1 0 | A549-TP53BP1-CLTA 0 | A549-TUBA1B-RELA 0 | HepG2-ACTB-RAB5A 0 | HepG2-CANX-COX4 0 | HepG2-GM130-SQSTM1 0 | HepG2-TP53BP1-CLTA 0 | HepG2-TUBA1B-RELA 0 | WPMY1-ACTB-RAB5A 0 | WPMY1-CANX-COX4 0 | WPMY1-GM130-SQSTM1 0 | WPMY1-TP53BP1-CLTA 0 | WPMY1-TUBA1B-RELA 0

Cc1ccc(Cl)c(Nc2ccccc2C(=O)O)c1Cl [meclofenamic-acid]
inactive: A549-ACTB-RAB5A 0 | A549-CANX-COX4 0 | A549-GM130-SQSTM1 0 | A549-TP53BP1-CLTA 0 | A549-TUBA1B-RELA 0 | HepG2-ACTB-RAB5A 0 | HepG2-CANX-COX4 0 | HepG2-GM130-SQSTM1 0 | HepG2-TP53BP1-CLTA 0 | HepG2-TUBA1B-RELA 0 | WPMY1-ACTB-RAB5A 0 | WPMY1-CANX-COX4 0 | WPMY1-GM130-SQSTM1 0 | WPMY1-TP53BP1-CLTA 0 | WPMY1-TUBA1B-RELA 0

CC1Cc2ccccc2N1NC(=O)c1ccc(Cl)c(S(N)(=O)=O)c1 (stereo not given) [indapamide]
inactive: A549-ACTB-RAB5A 0 | A549-CANX-COX4 0 | A549-GM130-SQSTM1 0 | A549-TP53BP1-CLTA 0 | A549-TUBA1B-RELA 0 | HepG2-ACTB-RAB5A 0 | HepG2-CANX-COX4 0 | HepG2-GM130-SQSTM1 0 | HepG2-TP53BP1-CLTA 0 | HepG2-TUBA1B-RELA 0 | WPMY1-ACTB-RAB5A 0 | WPMY1-CANX-COX4 0 | WPMY1-GM130-SQSTM1 0 | WPMY1-TP53BP1-CLTA 0 | WPMY1-TUBA1B-RELA 0
